A selection: hits, their analogues and other compounds. The true share with any hit is near 27%.
CYP2C9 act – human CYP2C9 activators, primary screen, biochemical, luminescence; recombinant CYP2C9, luciferin-H conversion; active compounds read high; factor 1 = untreated enzyme, 0 = blocked; Cytochrome P450 2C9 (Homo sapiens), P11712; hit rate 1.4% among 96,000; activation factor at 5 µM; AID 1024, 2008;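 active = activation factor of 2 or more for CYP2C9 at a 5 µM dose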
Target sequence (P11712 whole entry, looked up): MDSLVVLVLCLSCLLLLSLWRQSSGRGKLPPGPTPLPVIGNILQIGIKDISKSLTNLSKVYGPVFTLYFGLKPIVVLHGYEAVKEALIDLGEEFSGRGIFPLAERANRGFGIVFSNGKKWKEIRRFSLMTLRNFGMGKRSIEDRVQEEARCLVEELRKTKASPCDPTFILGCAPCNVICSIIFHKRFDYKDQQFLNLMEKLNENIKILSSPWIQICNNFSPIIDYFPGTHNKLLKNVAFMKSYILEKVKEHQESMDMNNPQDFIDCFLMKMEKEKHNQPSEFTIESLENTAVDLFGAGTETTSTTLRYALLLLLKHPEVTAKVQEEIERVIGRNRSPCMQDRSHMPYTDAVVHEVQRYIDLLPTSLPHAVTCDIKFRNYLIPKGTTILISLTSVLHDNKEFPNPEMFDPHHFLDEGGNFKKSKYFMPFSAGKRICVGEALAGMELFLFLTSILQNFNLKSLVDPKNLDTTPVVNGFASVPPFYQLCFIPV
CYP2C19 inh – blockers of cytochrome P450 2C19 activity – biochemical, luminescence, ADME assay, primary screen; inhibition, % at 5 µM; hit rate 21% among 96,000; AID 778, 2007; CYP2C19 Supersomes, luciferin-H EGE luminescence, 30 min; P33261;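 active = CYP2C19 inhibition above a set limit at 5 µM in the primary screen, cut at about 50% in these data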
CYP2C19 act – human CYP2C19 activators, primary screen, biochemical, luminescence. Cytochrome P450 2C19 (Homo sapiens), P33261. recombinant CYP2C19, luciferin-H EGE luminescence; active compounds read high; 0 = fully inhibited enzyme, 1 = untreated enzyme. activation factor at 5 µM. 96,000 tested, under 10 active. AID 1025, 2008;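 active = activation factor of at least 2 at 5 µM in the primary screen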
sEH inh – soluble epoxide hydrolase inhibitors, primary screen, biochemical, human sEH; Bifunctional epoxide hydrolase 2 (Homo sapiens), P34913; recombinant human sEH enzymatic activity assay; inhibition, % at 2 µM; hit rate 0.34% among 91,000; AID 707, 2007; in the data active = inhibition above about 80%
CYP2C9 inh – blockers of cytochrome P450 2C9 activity – biochemical, luminescence, ADME assay, primary screen. CYP2C9 Supersomes, luciferin-H conversion. inhibition, % at 5 µM. hit rate 20% among 96,000;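 active = blocking of liver enzyme CYP2C9 beyond about 50% at 5 µM, limit read from the data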
sEH act – soluble epoxide hydrolase activators, primary screen, biochemical, human sEH | Bifunctional epoxide hydrolase 2 (Homo sapiens), P34913 | purified human sEH enzymatic activity, activator screen | activation, % at 2 µM | hit rate 0.04% among 91,000 | AID 717, 2007; in the data active = activation above about 37%
Of the large screens only hits and unclear results are named; the others gave an inactive call.

Cc1onc(-c2ccccc2)c1-c1nc2ccccc2c(=O)o1	CYP2C19 inh 51
O=C(COC(=O)Cc1ccc(S(=O)(=O)N2CCCCC2)s1)Nc1ccc2c(c1)OCO2	CYP2C19 inh 66.1, CYP2C9 inh 97.9
Cc1cc(=O)oc2ccc(OCC(=O)N(Cc3ccc(F)cc3)Cc3ccco3)cc12	CYP2C19 inh 86, CYP2C9 inh 89
CCC(C)NCCOCCOc1ccc(F)cc1 (stereo unspecified)	none
CCNC(=O)n1nccc1C(C)Oc1ccccc1 (stereo unspecified)	CYP2C19 inh 54.9
C=CCn1c(Cc2cccs2)nnc1SCC(=O)Nc1cc(OC)cc(OC)c1	CYP2C19 inh 79
O=C(O)CCCNS(=O)(=O)c1ccc(NCc2ccccc2)c(C(=O)O)c1	none
COc1cccc(N(C(=O)c2ccco2)c2nc(-c3sc(NC(=O)c4ccco4)nc3C)cs2)c1	CYP2C9 inh 54.8
O=C(NCc1ccc2c(c1)OCO2)c1ccccn1	none (no result: CYP2C9 act, CYP2C19 inh, CYP2C19 act, CYP2C9 inh)
COC(=O)C(NC(=O)c1ccc(F)cc1)(Nc1ncc(S(=O)(=O)c2ccc([N+](=O)[O-])cc2)s1)C(F)(F)F (stereo unspecified)	CYP2C19 inh 50, CYP2C9 inh 88
C(=N\n1cncn1)/c1ccc(N2CCOCC2)cc1	CYP2C19 inh 63
O=C(CSCc1c(Cl)cccc1Cl)NCC1CCCO1 (stereo unspecified)	none
CCOCCOC(=O)c1cccc(NC(=O)OCC)c1	CYP2C19 inh 71, CYP2C9 inh 63
COc1ccc(C2N(c3ccc(Cl)cc3)C(=O)C3CCCN32)cc1 (stereo unspecified)	CYP2C19 inh 52
Cc1cc(N2CCCC2)nc(SCC(=O)c2ccccc2)n1	none (no result: CYP2C9 act, CYP2C19 inh, CYP2C19 act, CYP2C9 inh)
Cc1ccc(NC(=O)CS(=O)CC(=O)NCCCN(C)c2ccccc2)cc1 (stereo unspecified)	CYP2C19 inh 60, CYP2C9 inh 84
CC(C)(C)n1nnnc1C(c1cccs1)N1CCN(Cc2ccccc2)CC1 (stereo unspecified)	none
CSc1nc(-c2ccccc2)nn1C(=O)c1ccc(C)cc1	none
COc1ccc(CNC(=O)Cn2nc(-c3ccc4c(c3)OCCO4)ccc2=O)cc1	CYP2C9 inh 60
COc1ccccc1-n1cnnc1SCC(=O)N1CC(=O)Nc2ccccc21	none
O=C(NC12CC3CC(CC(C3)C1)C2)C1=COCCO1	none
CCN(CC)c1nc(Nc2ccccc2)nc(Oc2ccc(=O)[nH]n2)n1	none
O=C(/C=C/c1cccc([N+](=O)[O-])c1)NCc1cccnc1	none
FC(F)(F)c1cc(-c2ccccc2)nc(NC2CCCC2)n1	CYP2C9 inh 56
Cc1ccsc1/C=N/NC(=O)CSCc1ccc(Cl)cc1	CYP2C19 inh 51.4
CC(C)C(C)NC(=O)CSc1nc2scc(-c3ccco3)c2c(=O)n1-c1ccccc1 (stereo unspecified)	none
CCOC(=O)N1CCC(Nc2cc(C)nc3c(-c4ccccc4OC)c(C)nn23)CC1	CYP2C19 inh 84, CYP2C9 inh 79 (no result: sEH inh, sEH act)
CON(C)c1nc(OCCNC(=O)OCc2ccc(Cl)cc2Cl)nc(N(C)C)n1	CYP2C9 inh 63.2
COc1ccccc1NC(=O)CCC(=O)Nc1nnc(C(F)(F)F)s1	CYP2C9 inh 72
COc1ccc(OC)c(NC(=S)NCc2ccco2)c1	none (no result: CYP2C9 act, CYP2C19 inh, CYP2C19 act, CYP2C9 inh)
COc1ccc(OC)c(CCNC(=O)Cn2sc3nc(C)cc(C)c3c2=O)c1	CYP2C9 inh 65
CCCCOC(=O)C1=C(C)Nc2nnnn2C1c1ccccc1Cl (stereo unspecified)	none
Clc1cccc(Cl)c1Cn1c(-c2cccnc2Cl)nc2ccccc21	none
Cc1ccc(NC(=O)CSc2nc(-c3ccco3)cc(C(F)(F)F)n2)cc1C	none (no result: CYP2C9 act, CYP2C19 inh, CYP2C19 act, CYP2C9 inh)
COC(=O)c1c(-c2ccc(F)cc2)noc1N	none
COC(=O)c1ccc(CSc2nnc(C)s2)cc1	none
O=C(OCc1ccccc1)c1cn(-c2ccccc2)nc1-c1ccncc1	CYP2C19 inh 51.7
CC(Oc1ccccc1Cl)c1nnc(N)s1 (stereo unspecified)	none
COc1ccc(S(=O)(=O)Nc2ccc3c(c2)OCO3)cc1C	CYP2C19 inh 99
COc1ccc(C2=CSC3=C(C(=O)c4cccc(S(=O)(=O)N(C)C)c4)CCN23)cc1	CYP2C19 inh 86, CYP2C9 inh 64
COCCN1C=C(C(=O)OC)C(c2cc3c(cc2Br)OCO3)C(C(=O)OC)=C1	none
O=C(O)Cc1ccc2c(c1)N(S(=O)(=O)c1cccc(C(F)(F)F)c1)CC(C(=O)O)O2 (stereo unspecified)	none
COc1ccc(CNC(=O)COC(=O)c2cc(-c3ccco3)nc3ccccc23)cc1	none
Cc1ccc(CSc2nc3ccncc3[nH]2)cc1	CYP2C19 inh 99, CYP2C9 inh 88
Cc1onc(-c2ccccc2Cl)c1C(=O)Oc1cc(N)n(S(=O)(=O)c2ccc(F)cc2)n1	none
CCOC(=O)C(C)Sc1ccc2nnc(-c3ccc(F)cc3)n2n1 (stereo unspecified)	none
O=C(CCNS(=O)(=O)c1ccccc1F)NCc1ccc2c(c1)OCO2	CYP2C19 inh 70.0
Cc1cc2c(C)ccc(C)c2nc1SCC(=O)c1cccs1	CYP2C9 inh 55
Cc1nn(C)c(Oc2ccc(Cl)cc2)c1C(=O)O	none
O=C(N1CCOCC1)C(F)(F)C(=O)N1CCOCC1	none
Cc1nc2nc(-c3cccs3)cn2nc1C	CYP2C19 inh 62
CCN1CCN(C(C(=O)NC2CCCCC2)c2ccc(Cl)cc2)CC1 (stereo unspecified)	none
CCOC(=O)N1CCN(Cc2cc(=O)oc3ccc(Cl)cc23)CC1	CYP2C19 inh 73, CYP2C9 inh 56
CCc1ccccc1NC(=O)CN1CCC(NC(=O)COC)CC1	none
CC12CCC(C(=O)NCCCn3ccnc3)(OC1=O)C2(C)C (stereo unspecified)	CYP2C19 inh 75.8
O=C(C1CCCN(S(=O)(=O)c2cnc[nH]2)C1)N1CCN(c2ccc(Cl)cc2)CC1 (stereo unspecified)	CYP2C9 inh 65.2
CCCc1ccc(OCCNC(=O)CC)cc1	CYP2C19 inh 55.6
CN1CCN(C(=O)c2cc3ccccc3oc2=O)CC1	none
CC(OC(=O)CNC(=O)c1ccc2c(c1)OCO2)C(=O)NCCC1=CCCCC1 (stereo unspecified)	CYP2C19 inh 62.6
N#Cc1cc([N+](=O)[O-])ccc1Oc1cccc(/C=N/NC(=O)c2cccc(Cl)c2)c1	none
CCOC(=O)c1c(NC(=O)C2c3ccccc3Oc3ccccc32)sc(C(C)=O)c1C	CYP2C9 inh 94
